# Test results from PubChem BioAssay (NCATS).
# Results filed as inconclusive are left out. Entries that show only a call come without a potency. Calls of active or inactive are those of the source. Unless noted, the call rests on the fitted dose curve; in most records, active means well fitted curve in the direction sought with a large enough effect; inconclusive means small, poorly fitted or top-dose-only effect, or another doubt; inactive means no such curve, though single readings can be large; an effect the other way counts as inactive or inconclusive.
# Experiments:
# [1] = S16 Schwann cell viability assay (CellTiter-Glo assay) (AID 624031); further: nearly all actives have a fitted effect of over 70% in size; further: potency means the concentration at half of the fitted maximal effect
# Outline: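 Counter-screen for cytotoxicity: parental S16 rat Schwann cells lacking the PMP22 reporters, treated 24 h with compound, viability from cellular ATP by CellTiter-Glo luminescence, normalized to DMSO (0%) and no-cell wells.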
# [2] = S16 Schwann cell PMP22 intronic element firefly luciferase assay (AID 624032); further: nearly all actives have a fitted effect of over 30% in size; further: potency means the concentration at half of the fitted maximal effect
# Outline: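 Rat S16 Schwann cells stably carrying a PMP22 intronic element-driven Fluc reporter were seeded overnight, then exposed to compounds for 24 h at 37 °C. Luminescence was normalized to PTC124 (positive control) and DMSO (0% activity).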
# [3] = biological target: Luciferin 4-monooxygenase (Photinus pyralis) (UniProt P08659); assay: Biochemical firefly luciferase enzyme assay for NPC (AID 624030);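 further: purified P. pyralis luciferase at 10 nM with luciferin and ATP substrate; nearly all actives have a fitted effect of over 70% in size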
# Sequence of Luciferin 4-monooxygenase (Photinus pyralis) (P08659 whole entry, looked up): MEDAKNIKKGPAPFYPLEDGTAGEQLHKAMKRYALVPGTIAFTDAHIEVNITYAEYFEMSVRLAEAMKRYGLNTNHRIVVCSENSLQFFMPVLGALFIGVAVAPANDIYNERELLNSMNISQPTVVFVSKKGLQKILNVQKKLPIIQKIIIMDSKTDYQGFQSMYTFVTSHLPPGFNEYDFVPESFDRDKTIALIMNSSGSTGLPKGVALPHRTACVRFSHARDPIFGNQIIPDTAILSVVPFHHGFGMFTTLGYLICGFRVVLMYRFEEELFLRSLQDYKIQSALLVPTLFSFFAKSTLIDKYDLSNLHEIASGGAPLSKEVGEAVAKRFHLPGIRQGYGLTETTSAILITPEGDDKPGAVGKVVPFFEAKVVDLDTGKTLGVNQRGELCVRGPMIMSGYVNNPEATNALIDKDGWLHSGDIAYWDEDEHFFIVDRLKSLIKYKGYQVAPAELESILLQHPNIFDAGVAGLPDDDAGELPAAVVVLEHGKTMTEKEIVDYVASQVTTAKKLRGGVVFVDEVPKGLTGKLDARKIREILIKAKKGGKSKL
# Outline: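 Counter-screen for direct inhibition of the luciferase enzyme by approved-drug library compounds, run at 10 nM enzyme in 50 mM Tris acetate (final). Luminescence was read within 5 min of enzyme-buffer addition and normalized to PTC124 versus DMSO (0%).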
# [4] = S16 Schwann cell PMP22 intronic element beta-lactamase assay (AID 624044; calls by dose curve; further: nearly all actives have a fitted effect of over 15% in size); settings: S16 rat Schwann cells, PMP22 element beta-lactamase FRET, 24 h; ratio activity, negative = inhibition: at 38.3 µM (top of the series)
# Outline: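 Beta-lactamase reporter under a PMP22 intronic regulatory element in stable S16 rat Schwann cells; 24 h compound exposure. 460 nm blue signal normalized between DMSO (0%) and potassium clavulanate, with 535 nm FRET tracking viability; curves classed by r2 and response.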
# [5] = biological target: Glutaminase kidney isoform, mitochondrial (Homo sapiens) (UniProt O94925); assay: qHTS for Inhibitors of Glutaminase (GLS): LOPAC Validation (AID 624146);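 further: glutamate product detected by oxidase and peroxidase coupled Amplex red fluorescence gain; nearly all actives have a fitted effect of over 60% in size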
# Sequence of Glutaminase kidney isoform, mitochondrial (Homo sapiens) (O94925 whole entry, looked up, canonical isoform): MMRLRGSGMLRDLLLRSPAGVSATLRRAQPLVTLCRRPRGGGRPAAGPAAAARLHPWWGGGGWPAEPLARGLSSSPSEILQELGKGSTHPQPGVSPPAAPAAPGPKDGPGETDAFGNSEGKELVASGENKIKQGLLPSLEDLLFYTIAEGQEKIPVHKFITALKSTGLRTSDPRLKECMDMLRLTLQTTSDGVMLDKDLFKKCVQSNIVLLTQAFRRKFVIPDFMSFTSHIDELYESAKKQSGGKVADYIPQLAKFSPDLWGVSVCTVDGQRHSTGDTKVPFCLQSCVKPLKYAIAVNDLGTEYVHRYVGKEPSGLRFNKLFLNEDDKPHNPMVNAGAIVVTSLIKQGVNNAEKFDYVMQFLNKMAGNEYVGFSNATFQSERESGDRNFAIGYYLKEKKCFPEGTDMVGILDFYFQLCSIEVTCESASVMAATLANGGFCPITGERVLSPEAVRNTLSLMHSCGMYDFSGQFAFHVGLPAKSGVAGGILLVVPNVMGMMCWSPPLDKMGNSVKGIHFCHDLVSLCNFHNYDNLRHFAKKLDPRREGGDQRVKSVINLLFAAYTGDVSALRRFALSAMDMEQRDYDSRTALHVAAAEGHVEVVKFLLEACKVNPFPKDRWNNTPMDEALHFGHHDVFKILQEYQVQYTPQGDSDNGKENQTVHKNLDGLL
# Outline: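 Human kidney-isoform GLS in 45 mM KH2PO4 pH 8.2, 0.02% Tween-20, with compound, started with 1mM L-Glutamine (added stock). Glutamate oxidase/HRP/Amplex red coupled fluorescence read at start and after 30 min at RT.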
# [6] = biological target: Voltage-gated inwardly rectifying potassium channel KCNH2 (Homo sapiens) (UniProt Q12809); assay: qHTS Assay for Small Molecule Inhibitors of the Human hERG Channel Activity (AID 588834);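 further: U2OS cells transduced with hERG by BacMam; top concentration of the series differs between compounds; lower thallium flux fluorescence means stronger hERG block; nearly all actives have a fitted effect of over 50% in size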
# Sequence of Voltage-gated inwardly rectifying potassium channel KCNH2 (Homo sapiens) (Q12809 whole entry, looked up): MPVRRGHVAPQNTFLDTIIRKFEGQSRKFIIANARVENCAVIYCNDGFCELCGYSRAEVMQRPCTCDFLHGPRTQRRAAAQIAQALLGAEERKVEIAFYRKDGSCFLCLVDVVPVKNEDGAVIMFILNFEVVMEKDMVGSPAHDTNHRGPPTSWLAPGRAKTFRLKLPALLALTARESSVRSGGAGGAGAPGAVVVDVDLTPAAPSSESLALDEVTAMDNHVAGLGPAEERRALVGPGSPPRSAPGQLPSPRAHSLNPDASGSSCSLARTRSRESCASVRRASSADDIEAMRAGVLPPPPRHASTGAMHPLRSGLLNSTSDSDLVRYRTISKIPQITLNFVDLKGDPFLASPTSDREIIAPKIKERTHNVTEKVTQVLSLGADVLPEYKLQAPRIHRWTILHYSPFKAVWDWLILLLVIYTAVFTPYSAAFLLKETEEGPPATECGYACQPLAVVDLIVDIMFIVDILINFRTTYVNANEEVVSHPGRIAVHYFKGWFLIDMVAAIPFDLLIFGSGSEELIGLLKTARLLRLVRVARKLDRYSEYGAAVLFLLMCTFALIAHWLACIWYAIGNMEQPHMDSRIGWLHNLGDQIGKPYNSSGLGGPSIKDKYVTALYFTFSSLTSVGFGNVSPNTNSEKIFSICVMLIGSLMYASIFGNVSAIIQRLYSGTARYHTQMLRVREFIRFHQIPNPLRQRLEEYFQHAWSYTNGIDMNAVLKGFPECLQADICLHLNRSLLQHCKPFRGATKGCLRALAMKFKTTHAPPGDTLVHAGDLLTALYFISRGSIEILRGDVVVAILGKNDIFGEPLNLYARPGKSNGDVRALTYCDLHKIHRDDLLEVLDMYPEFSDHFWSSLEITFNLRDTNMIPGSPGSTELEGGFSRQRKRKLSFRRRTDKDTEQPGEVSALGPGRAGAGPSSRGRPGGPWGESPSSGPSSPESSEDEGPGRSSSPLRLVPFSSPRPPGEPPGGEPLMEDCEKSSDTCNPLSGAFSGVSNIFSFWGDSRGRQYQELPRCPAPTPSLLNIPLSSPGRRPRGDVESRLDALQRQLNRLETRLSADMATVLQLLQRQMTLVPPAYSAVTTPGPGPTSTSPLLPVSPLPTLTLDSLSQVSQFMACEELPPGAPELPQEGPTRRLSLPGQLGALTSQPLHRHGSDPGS
# Outline: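 Cells were infected with hERG-BacMam virus for 4 hrs at room temperature, grown overnight, then seeded at 2000/well. After dye loading and roughly 10 min compound treatment, thallium influx was triggered and fluorescence recorded.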
structure (smiles),measurement,setting,value
Cc1ccc(C(=O)C(C)CN2CCCCC2)cc1 (stereo unspecified),Potency,[1],inactive
same,Potency,[2],inactive
CCCCOc1ccc(OCCCN2CCOCC2)cc1,Potency,[3],inactive
same,Potency,[1],inactive
same,Potency,[2],inactive
COc1cccc(CCc2ccccc2OCC(CN(C)C)OC(=O)CCC(=O)O)c1 (stereo unspecified),Potency,[3],inactive
same,Potency,[2],inactive
same,Potency,[4],inactive
COC(=O)[C@H]1[C@H]2C[C@H]3c4[nH]c5ccccc5c4CCN3C[C@H]2CC[C@@H]1O,Potency,[3],inactive
same,Potency,[1],inactive
same,Potency,[2],inactive
CCCOC(C(=O)OC1CCN(C)CC1)(c1ccccc1)c1ccccc1,Potency,[3],inactive
same,Potency,[1],inactive
same,Potency,[2],inactive
CC(C)(C)CC(C)(C)c1ccc(O)c(Cc2ccc(Cl)cc2Cl)c1,Potency,[3],inactive
same,Potency,[2],36.1 µM (active)
CO/N=C1\CN(c2nc3c(cc2F)c(=O)c(C(=O)O)cn3C2CC2)CC1CN (stereo unspecified),Potency,[1],inactive
same,Potency,[2],inactive
COC(=O)CCc1ccc(OCC(O)CNC(C)C)cc1 (stereo unspecified),Potency,[3],inactive
COc1cc2c(cc1OC)C(=O)C(CC1CCN(Cc3ccccc3)CC1)C2 (stereo unspecified),Potency,[3],inactive
same,Potency,[4],inactive
CC(CCc1ccccc1)NCC(O)c1ccc(O)c(C(N)=O)c1 (stereo unspecified),Potency,[5],inactive
COC(=O)C1=C(C)NC(C)=C(C(=O)O[C@@H]2CCCN(Cc3ccccc3)C2)[C@@H]1c1cccc([N+](=O)[O-])c1,Potency,[3],inactive
CC[C@H](C)C(=O)O[C@H]1CCC=C2C=C[C@H](C)[C@H](CC[C@@H]3C[C@@H](O)CC(=O)O3)[C@H]21,Potency,[5],inactive
CC(=O)O[C@H]1C[C@@H]2CC[C@@H]3[C@H](CC[C@@]4(C)[C@H]3C[C@H]([N+]3(C)CCCCC3)[C@@H]4OC(C)=O)[C@@]2(C)C[C@@H]1[N+]1(C)CCCCC1,Potency,[6],inactive
same,Potency,[5],inactive
Cc1cccc(C)c1NC(=O)CN1CCN(CCCC(c2ccc(F)cc2)c2ccc(F)cc2)CC1,Potency,[3],inactive
same,Potency,[2],inactive
COc1cc2c(cc1OC)C(C(C(=O)N(CCc1ccc(OC)c(OC)c1OC)CCc1ccc(OC)c(OC)c1OC)c1ccccc1)=NCC2 (stereo unspecified),Potency,[3],inactive
same,Potency,[1],inactive
same,Potency,[2],28.7 µM (active)
same,Potency,[4],inactive
CCCC1O[C@@H]2C[C@H]3[C@@H]4CCC5=CC(=O)C=C[C@]5(C)[C@H]4[C@@H](O)C[C@]3(C)[C@]2(C(=O)CO)O1 (stereo partly specified),Potency,[6],inactive
same,Potency,[5],inactive
CC(C)COC(=O)OCN1C(=O)CN(CCN2CC(=O)N(COC(=O)OCC(C)C)C(=O)C2)CC1=O,Potency,[3],inactive
same,Potency,[1],inactive
same,Potency,[2],inactive
same,Potency,[5],inactive
COc1ccc(C2C(=O)c3ccccc3C2=O)cc1,Potency,[3],inactive
same,Potency,[1],inactive
same,Potency,[2],inactive
Cc1ccc(Nc2c(F)cccc2Cl)c(CC(=O)O)c1,Potency,[3],inactive
CCN1CCC[C@H]1CNC(=O)c1c(OC)ccc(Br)c1OC,Potency,[3],inactive
same,Potency,[1],inactive
same,Potency,[2],inactive
CCCN1CCCC[C@H]1C(=O)Nc1c(C)cccc1C,Potency,[3],inactive
same,Potency,[2],inactive
same,Potency,[4],inactive
CC1(C)OC[C@@H](COC(=O)CCc2ccc(OC[C@@H](O)CNCCNC(=O)N3CCOCC3)cc2)O1,Potency,[3],inactive
Cc1c(C)n(Cc2ccccc2)c2ccc(C(=O)OCCN(C)C)cc12,Potency,[2],inactive
CC(C)N=C(N)/N=C(\N)Nc1ccc(Cl)cc1,Potency,[3],inactive
same,Potency,[1],inactive
Clc1ccc2c(c1)CCc1cccnc1C2=C1CCNCC1,Potency,[3],inactive
CN(C(=O)CN(CCO)CC(=O)N(C)C(C)(C)Cc1ccccc1)C(C)(C)Cc1ccccc1,Potency,[3],inactive
same,Potency,[1],inactive
same,Potency,[2],inactive
O=S1(=O)c2cccc3cccc(c23)N1CCCN1CCN(c2ccc(F)cc2)CC1,Potency,[3],inactive
same,Potency,[2],inactive
same,"ratio activity, negative = inhibition",[4],-2.31% (active)
COc1ccc(CCN2CCC(Nc3nc4ccccc4n3Cc3ccc(F)cc3)CC2)cc1,Potency,[1],16.1 µM (active)
same,Potency,[2],20.3 µM (active)
NCCCC[C@H](N[C@@H](CCc1ccccc1)C(=O)O)C(=O)N1CCC[C@H]1C(=O)O,Potency,[3],inactive
same,Potency,[2],inactive
same,Potency,[4],inactive
CCCCCCCCCCCCCCCC[N+](C)(C)CC,Potency,[1],32.2 µM (active)
same,Potency,[2],14.4 µM (active)
CCN(CCCc1ccccc1)CCCc1ccccc1,Potency,[3],inactive
same,Potency,[1],inactive
same,Potency,[2],inactive
CNCCC(Oc1ccccc1C)c1ccccc1 (stereo unspecified),Potency,[3],inactive
same,Potency,[2],inactive
same,Potency,[4],inactive
same,Potency,[5],inactive
O=C1OCCN1/N=C/c1ccc([N+](=O)[O-])o1,Potency,[3],inactive
same,Potency,[1],inactive
same,Potency,[4],inactive
CC(C)NC[C@@H](O)COc1cccc2ccccc12,Potency,[3],inactive
CCCCS(=O)(=O)N[C@@H](Cc1ccc(OCCCCC2CCNCC2)cc1)C(=O)O,Potency,[3],inactive
C[C@H]1[C@H](NC(=O)/C(=N/OC(C)(C)C(=O)O)c2csc(N)n2)C(=O)N1S(=O)(=O)O (stereo in doubt),Potency,[3],inactive
same,Potency,[1],inactive
same,Potency,[2],inactive
